The source of these data is PubChem BioAssay (NCATS).

Starred links: 1 amine or outer side, 2 acyl side, 3 side chain; linkers in the order of their positions; H or OH if unused. Positions of bridges follow the written chain, without caps; N, C: chain ends. Non-standard residues stand in square brackets, D forms with d. Residues, ends and D or L forms follow the SMILES beside them. ξ: configuration not given here. *: point of attachment. ΔAla(3-NHCONH2) = NC(=O)NC=C(N)C(=O)O; X1 = NC1=NCCC(C(N[*:1])C(=O)[*:2])N1; ξβ3hOrn = NCCCC(N)CC(=O)*; Dap = NC[CH](N)C(=O)O

A short description of one assay: qHTS profiling of the MIPE4 collection as inhibitors of Plasmodium falciparum (DD2) proliferation (AID 743345). Conditions: P. falciparum Dd2 in erythrocytes, SYBR Green DNA, 72 h; at 0.217 µM (top of the series). The text has this:
Plasmodium falciparum is a virulent malarial parasite that kills 1-2 million people worldwide each year. Transmitted by mosquitoes, the sporozoite form of the parasite enters the blood stream to infect hepatocytes, where they become merozoites that infect red blood cells (erythrocytes). Within erythrocytes, merozoites begin a […] cycle of growth and division, after which the parasite is released to infect new red blood cells. Gametocytes, which form within erythrocytes as well, circulate in the bloodstream and are ingested by the mosquito, thereby completing the life cycle. To profile malarial isolates for differential chemical responses and to identify inhibitors of malarial growth, an assay that measures P. falciparum growth and replication within erythrocytes was employed. This assay uses a DNA binding fluorescent dye (SYBR Green) to detect parasite DNA following cell lysis. Because mature erythrocytes lack DNA, only Plasmodium-derived DNA is detected.
The SYBR Green viability assay was adapted from a method described previously (Plouffe et al., 2008). For screening 3 ul culture medium was dispensed into 1536 well black clear bottom plates (Aurora Biotechnologies) using a Multidrop Combi (Thermo Fisher Scientific Inc.), 23 nL compounds in DMSO were added by a pin tool (Kalypsys), and 5 ul of erythrocytes infected with P. falciparum (0.3% parasitemia, 2.5% hematocrit final concentration) were added. The plates were incubated at 37 C in a humidified incubator in 5% CO2 for 72 h, and 2 ul lysis buffer (20 mM Tris HCl, 10 mM EDTA, 0.16% saponin, 1.6% triton X, 10X SYBR Green I supplied as 10,000X […] by Invitrogen) was added to each well. The plates were mixed for 25 sec with gentle shaking and incubated overnight at room temperature in the dark. The following morning, fluorescence intensity at 485(14) nm excitation and 535(25) nm emission wavelengths was measured on an EnVision (Perkin Elmer) plate reader. Plate reads were normalized relative to the control inhibitor (0.29 uM artemisinin) and vehicle (DMSO) wells present on each plate and then corrected by an algorithm using vehicle-only control plates at the beginning and end of the compound plate stack.
A general note: In qHTS, concentration-response curves come from the screen itself.
`NCCCC(N)CC(=O)NCC1NC(=O)C(CO)NC(=O)C(N)CNC(=O)C(C2CCN=C(N)N2)NC(=O)C(=CNC(N)=O)NC1=O` (stereo not drawn) (H-[Dap]S[Dap](ξβ3hOrn)[ΔAla(3-NHCONH2)][X1]; lactam 1-C; configuration not given here): the parasite growth remaining, % of DMSO control (lower = more inhibition) was found to be 92.4%.

Still in this assay, the particulars now being: P. falciparum Dd2 in erythrocytes, SYBR Green DNA, 72 h; at 28.5 µM (top of the series).
`NCCCC(N)CC(=O)NCC1NC(=O)C(CO)NC(=O)C(N)CNC(=O)C(C2CCN=C(N)N2)NC(=O)C(=CNC(N)=O)NC1=O` (stereo not drawn) (H-[Dap]S[Dap](ξβ3hOrn)[ΔAla(3-NHCONH2)][X1]; lactam 1-C; configuration not given here): the parasite growth remaining, % of DMSO control (lower = more inhibition) stood at 100%.

The assay is the same for the next values; noted with them: P. falciparum Dd2 in erythrocytes, SYBR Green DNA, 72 h; at 28.5 µM (top of the series) unless noted.
Consider `CN(C)CCc1ccc(O)cc1`, for which the parasite growth remaining, % of DMSO control (lower = more inhibition) was found to be 95.5%.
`Cc1cccc(C)c1NC(=O)CN1CCCC1=O`: the parasite growth remaining, % of DMSO control (lower = more inhibition) came to 99.6%.
For `CC(C)CC(N(C)C)C1(c2ccc(Cl)cc2)CCC1` (stereo not given), the parasite growth remaining, % of DMSO control (lower = more inhibition) was 99.9%.
Consider `C[C@@H]1[C@@H](C(=O)C[C@H]2O[C@@H]3O[C@]4(C)CC[C@@H]5[C@H](C)CC[C@@H]([C@H]2C)[C@@]35OO4)O[C@@H]2O[C@]3(C)CC[C@H]4[C@H](C)CC[C@@H]1[C@@]24OO3`, for which the parasite growth remaining, % of DMSO control (lower = more inhibition) was found to be 7.59%.
Same read-out and setting: the figure for `CC1=C2C[C@@H]3[C@@H](CC=C4C[C@@H](O)CC[C@@]43C)[C@@H]2CC[C@]12O[C@H]1C[C@H](C)CN[C@H]1[C@H]2C` is 16.2%.
On to `C[C@@H]1O[C@@H](O[C@H]2C[C@@H](O)[C@]3(CO)[C@H]4[C@H](O)C[C@]5(C)[C@@H](C6=CC(=O)OC6)CC[C@]5(O)[C@@H]4CC[C@]3(O)C2)[C@H](O)[C@H](O)[C@H]1O`, for which the parasite growth remaining, % of DMSO control (lower = more inhibition) came to 95.7%.
On the same count and under the same terms, the figure for `Cn1cc(C2=C(c3cn(C4CCN(Cc5ccccn5)CC4)c4ccccc34)C(=O)NC2=O)c2ccccc21` is 19.9%; for `COc1ccc(C(=O)c2c(C)n(CCN3CCOCC3)c3ccccc23)cc1` it is 95.8%; for `CO[C@]12CC[C@@]3(C[C@@H]1[C@](C)(O)C(C)(C)C)[C@@H]1Cc4ccc(O)c5c4[C@@]3(CCN1CC1CC1)[C@H]2O5` it is 6.03% [at 57.2 µM].
Regarding `CNCC(O)c1ccc(O)cc1` (stereo not given), the parasite growth remaining, % of DMSO control (lower = more inhibition) came to 99.8%.
The same measure, in the same setting: the figure for `CN(C)[C@@H]1C(=O)C(C(N)=O)=C(O)[C@@]2(O)C(=O)C3=C(O)c4c(O)cccc4[C@@](C)(O)[C@H]3C[C@@H]12` is 39.9%.
Still for that read-out and setting: the figure for `O=NN(CCCl)C(=O)NC1CCCCC1` is 101%.
Consider `CNC(=O)N1N=C(c2ccc(N)cc2)c2cc3c(cc2CC1C)OCO3` (stereo not given), for which the parasite growth remaining, % of DMSO control (lower = more inhibition) was 107%.
On to `Cc1sc2c(c1C)C(c1ccc(Cl)cc1)=N[C@@H](CC(=O)OC(C)(C)C)c1nnc(C)n1-2`, for which the parasite growth remaining, % of DMSO control (lower = more inhibition) was 24.4%.
As for `NCC1(CC(=O)O)CCCCC1`, the parasite growth remaining, % of DMSO control (lower = more inhibition) was 87.6%.
As for `Cc1c(OCC(F)(F)F)ccnc1CS(=O)c1nc2ccccc2[nH]1` (stereo not given), the parasite growth remaining, % of DMSO control (lower = more inhibition) came to 83.1%.
With `COc1ccc(C(CN(C)C)C2(O)CCCCC2)cc1` (stereo not given), the parasite growth remaining, % of DMSO control (lower = more inhibition) turned out to be 58.9%.
Regarding `Cn1c(CCCC(=O)O)nc2cc(N(CCCl)CCCl)ccc21`, the parasite growth remaining, % of DMSO control (lower = more inhibition) was found to be 81.5%.
Same read-out and setting: the figure for `CC1Cc2ccccc2N1NC(=O)c1ccc(Cl)c(S(N)(=O)=O)c1` (stereo not given) is 34.3%.
In the case of `O=C(O)C(=O)c1cn(Cc2ccccc2)c2ccc(-c3ccc(OC(F)(F)F)cc3)cc12`, the parasite growth remaining, % of DMSO control (lower = more inhibition) turned out to be 108%.
With `CN(C)CCN(C)CCc1ccc(Cl)c(Cl)c1`, the parasite growth remaining, % of DMSO control (lower = more inhibition) is 32%.
Regarding `Cc1nc2n(c(=O)c1CCN1CCC(c3noc4cc(F)ccc34)CC1)CCCC2`, the parasite growth remaining, % of DMSO control (lower = more inhibition) came to 70.5%.
On the same count and under the same terms, the figure for `O=P1(NCCCl)OCCCN1CCCl` (stereo not given) is 97.2%; for `CN1CCN(C(=O)O[C@H]2c3nccnc3C(=O)N2c2ccc(Cl)cn2)CC1` it is 98.2%.
As for `N[C@@H](Cc1ccc(N(CCCl)CCCl)cc1)C(=O)O`, the parasite growth remaining, % of DMSO control (lower = more inhibition) is 21.4%.
As for `COc1cc2c(c(OC)c1OC)-c1ccc(OC)c(=O)cc1[C@@H](NC(C)=O)CC2`, the parasite growth remaining, % of DMSO control (lower = more inhibition) came to 78.8%.
On the same count and under the same terms, the figure for `CCOC(=O)c1ncn2c1CN(C)C(=O)c1cc(F)ccc1-2` is 84.4%.
Regarding `CCCC(C)(COC(N)=O)COC(=O)NC(C)C` (stereo not given), the parasite growth remaining, % of DMSO control (lower = more inhibition) amounted to 91%.
Consider `COc1cc([C@@H]2c3cc4c(cc3[C@H](O)[C@H]3COC(=O)[C@H]23)OCO4)cc(OC)c1OC`, for which the parasite growth remaining, % of DMSO control (lower = more inhibition) stood at 89.6%.
In the case of `C#CCN(C)[C@H](C)Cc1ccccc1`, the parasite growth remaining, % of DMSO control (lower = more inhibition) is 97.8%.
For the molecule `O=c1[nH]c2ccccc2n1CCCN1CCC(n2c(=O)[nH]c3cc(Cl)ccc32)CC1`, the parasite growth remaining, % of DMSO control (lower = more inhibition) was determined as 52.4%.
For the molecule `O=NN(CCCl)C(=O)NCCCl`, the parasite growth remaining, % of DMSO control (lower = more inhibition) came to 102%.
The same measure, in the same setting: the figure for `CCn1cc(C(=O)O)c(=O)c2cc(F)c(N3CCNCC3)cc21` is 60.2%; for `O=c1c(O)c(-c2ccc(O)c(O)c2)oc2cc(O)cc(O)c12` it is 39%; for `COc1ccc2c(c1OC)CN1CCc3cc4c(cc3C1C2)OCO4` (stereo not given) it is 24.6%.
For the molecule `C=C(C)[C@H]1Cc2c(ccc3c2O[C@@H]2COc4cc(OC)c(OC)cc4[C@@H]2C3=O)O1`, the parasite growth remaining, % of DMSO control (lower = more inhibition) came to 94.4%.
Regarding `Fc1ccc(C(OCCN2CCN(CCCc3ccccc3)CC2)c2ccc(F)cc2)cc1`, the parasite growth remaining, % of DMSO control (lower = more inhibition) was 9.78%.
On to `O=C1CC[C@@]2(O)[C@H]3Cc4ccc(O)c5c4[C@@]2(CCN3CC2CC2)[C@H]1O5`, for which the parasite growth remaining, % of DMSO control (lower = more inhibition) was determined as 113%.
